Measured values from PubChem BioAssay AID504465 (National Center for Advancing Translational Sciences (NCATS), 2011).
The campaign covered roughly 2,100 compounds. About 210 (10%) were called active. Another 53% or so got no clear call; they are omitted. Calls follow the shape of the dose curve; as a rule, active = well fitted inhibition curve with a large enough effect; inconclusive = small, poorly fitted or top-dose-only effect, or effect the other way; inactive = no such curve, though single readings can be large or run the other way. The list shows a part of the results. A call without a number means that no potency is given here.

assay: IN Cell qHTS Assay for Inhibitors of the mTORC1 Signaling Pathway in MEF (Tsc2-/-, p53-/-) Cells: Sytravon; conditions: phospho-rpS6 immunofluorescence, 24 h; series mostly up to 38.3 µM; also: nearly all actives have a fitted effect of over 60% in size
Procedure, shortened: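 Immunofluorescence of rpS6 phosphorylation (Ser235/236) in mouse embryonic fibroblasts lacking Tsc2 and p53, after 24 h compound exposure; Hoechst-normalized signal imaged, each well scored as % active cells relative to rapamycin (7.5 nM) and DMSO controls.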
Potency is read from the fitted curve at half-maximal effect.

Row | Compound | Potency
1 | Cc1cc(C)cc(NC(c2cccc(Cl)c2)c2nnc(-c3ccccc3)o2)c1 (centres undefined) | inactive
2 | CC(C)c1ccc(NC(=O)c2ccc3c(c2)CCCN3S(C)(=O)=O)cc1 | inactive
3 | O=C(Nc1ccc(F)c(Cl)c1)c1cc(S(=O)(=O)N2CCc3ccccc3C2)ccc1F | inactive
4 | Cc1ccc(CNC(=O)Cn2c(SCC(=O)Nc3ccc(F)cc3)nc3ccccc32)cc1 | 5.21 µM (active)
5 | FC(F)(F)c1ccc(C2=Nc3ccccc3NC(c3cccs3)=N2)cc1 | inactive
6 | CCCCn1c(=N)n(CCOc2ccccc2OC)c2ccccc21 | 6.56 µM (active)
7 | O=C(Nc1ccc(Cl)cc1)c1cc(S(=O)(=O)N2CCCc3ccccc32)ccc1F | inactive
8 | COc1ccc(Cn2c(C(=O)O)c(CNCC(C)c3ccccc3)c3ccc(OC)cc32)cc1 (centres undefined) | inactive
9 | CC(NC(=O)c1c2c(nc3ccccc13)C(=O)N(C1CCCCC1)C2)c1ccccc1 (centres undefined) | inactive
10 | CCS(=O)(=O)c1ncc(Cl)c(C(=O)Nc2c(C(=O)Nc3cccc(C)c3)oc3ccccc23)n1 | inactive
11 | CCCCC1CCC(C(=O)N2CC(=O)Nc3ccc(F)cc3C2c2ccc(F)cc2)CC1 (centres undefined) | 16.5 µM (active)
12 | COc1ccc(OC)c(NC(=O)c2c(NCc3ccc(C)o3)sc3c2CCC(C)C3)c1 (centres undefined) | inactive
13 | c1ccc(N2CCN(c3ncnc4c3nc3n4CCCCC3)CC2)cc1 | inactive
14 | CC(C)c1nn2c(=O)cc(COC(=O)c3ccc(NC(=O)c4cccs4)cc3)nc2s1 | inactive
15 | CCN1CCN(c2cc(C)c3cc(NC(=O)/C=C/c4ccc(C)cc4)ccc3n2)CC1 | 5.21 µM (active)
16 | O=C(NCCc1ccccc1)c1ccc(Cn2c(SCc3ccccc3)nc3cccnc32)cc1 | inactive
17 | COc1ccc(CCNC(=O)c2ccc3c(c2)N=C(C)c2cc(C)ccc2S3)cc1OC | inactive
18 | O=C(Nc1ccc(Cl)cc1)C1CCC(CNS(=O)(=O)c2ccc(Br)s2)CC1 (centres undefined) | inactive
19 | CSc1ccccc1NC(=O)CCS(=O)(=O)c1nc(-c2cccs2)cc(C(F)(F)F)n1 | inactive
20 | Cc1cccc(C)c1NC(=O)c1cc(S(=O)(=O)N2CCCc3ccccc32)ccc1F | inactive

Row | Compound | Potency
21 | O=C(NCCc1ccccc1Cl)c1ccc2c(=O)n(-c3ccccc3)c(=O)[nH]c2c1 | inactive
22 | CCN(CC)CCCNc1cc(-c2ccccc2)nc(C)n1 | inactive
23 | CCCCc1ccc(C(=O)Nc2ccc3nc(N4CCN(CC)CC4)cc(C)c3c2)cc1 | 2.61 µM (active)
24 | COc1ccc(Cn2c(C(=O)O)c(CNCCc3ccco3)c3ccc(OC)cc32)cc1 | inactive
25 | COc1ccccc1C(=O)Nc1sc(Nc2ccccc2)nc1C(N)=O | 18.5 µM (active)
26 | COc1cc(C2CC(=O)c3c([nH]c(C(=O)OC4CCCCC4)c3C)C2)cc(OC)c1OC (centres undefined) | inactive
27 | CCc1ccc(N=C2NC(=O)CC(C(=O)Nc3ccc(OC)cc3)S2)cc1 (centres undefined) | inactive
28 | Cc1ccc(NC(=O)c2ccc(F)c(S(=O)(=O)NCCc3ccccc3)c2)cc1F | inactive
29 | CCc1ccccc1NC(=O)CCNS(=O)(=O)c1ccc2c(c1)CCN2C(=O)C1CC1 | inactive
30 | COc1ccc(N2CCN(C(=O)C(C)n3nc(C)c4sc5ccccc5c4c3=O)CC2)cc1 (centres undefined) | 1.85 µM (active)
31 | O=C(CCCn1ccc2cc(S(=O)(=O)N3CCCC3)ccc21)NCc1ccc(Cl)cc1 | inactive
32 | Cn1nnnc1SCCCNCc1cccc(OCc2ccccc2Cl)c1 | inactive
33 | Cc1cc(C)cc(-n2c(SCC(N)=O)nc3c([nH]c4ccccc43)c2=O)c1 | inactive
34 | N#Cc1ccccc1S(=O)(=O)N1CCC(Oc2ccc(-n3cnnn3)cc2)CC1 | inactive
35 | COc1ccc2nc(NC(=O)c3nc(S(=O)(=O)Cc4ccccc4)ncc3Cl)sc2c1 | 5.85 µM (active)
36 | CCOc1ccc(-c2cc(CCCC(=O)NCCc3ccc(OC)c(OC)c3)no2)cc1 | inactive
37 | CCOc1ccc(-c2oc3ccccc3c(=O)c2O)cc1OCC | inactive
38 | COc1ccc(-c2ccc3c(N)c(C(=O)Nc4ccc(C(F)(F)F)cc4)sc3n2)cc1OC | 0.233 µM (active)
39 | Nc1cc(=O)nc(SCC(=O)Nc2ccc(F)cc2)n1-c1ccc(Cl)cc1 | inactive
40 | COc1ccccc1C(=O)Nc1cccc(OCc2cc(=O)n3ccccc3n2)c1 | inactive

Row | Compound | Potency
41 | CC(=O)Nc1cccc(NC(=O)C(=O)NCCc2sc(-c3ccccc3)nc2C)c1 | 2.33 µM (active)
42 | COc1ccc(-c2nc(CN3CCC(C(=O)NCCCN4CCN(c5ccccc5F)CC4)CC3)c(C)o2)cc1OC | 13.1 µM (active)
43 | COc1cc(NC(=O)Cn2ccc3ccccc3c2=O)cc(OC)c1OC | inactive
44 | COc1ccc(NC(=O)CSCc2cnn(-c3ccccc3)c2-n2cccc2)cc1 | inactive
45 | COc1ccc(S(=O)(=O)N(C)Cc2nc(-c3cccc(C)c3)no2)cc1 | inactive
46 | COCCCNC(=O)c1sc2nc(C)c(C(=O)Nc3ccc(C)cc3C)c(-c3ccc(Cl)cc3)c2c1N | inactive
47 | COc1ccc(-n2ncc(C(=O)N3CCN(C4CCCCC4)CC3)c2C2CCN(C(=O)OC(C)(C)C)CC2)cc1 | inactive
48 | O=C(NCCCN1CCN(c2ccccc2F)CC1)c1nnc(Cc2ccc(Cl)cc2Cl)o1 | inactive
49 | CCN(CC)S(=O)(=O)c1ccc2oc(C(=O)NCc3ccccc3OC)c(C)c2c1 | inactive
50 | Cc1ccc(-c2csc(-c3cc4c([nH]c3=O)CC(c3ccccc3)CC4=O)n2)cc1 (centres undefined) | inactive
51 | CCN(CC)CCCNc1ncnc2c1cnn2-c1ccc(C)c(C)c1 | inactive
52 | CC(C)c1ccc(S(=O)(=O)Nc2ccc3oc4c(c3c2)C(=O)CC(C)(C)C4)cc1 | inactive
53 | CCS(=O)(=O)c1ncc(Cl)c(C(=O)NCc2ccc(OC)cc2)n1 | 3.29 µM (active)
54 | Cc1cc(-c2ccc(S(=O)(=O)Nc3cc(Cl)ccc3C)s2)on1 | inactive
55 | COC(=O)C1=C(C)N(C(C)C)C(=O)C1(NC(=O)c1ccc(C(C)(C)C)cc1)C(F)(F)F (centres undefined) | 20.7 µM (active)
56 | Cc1ccc(S(=O)(=O)N2CCc3cc(C(=O)Nc4ccc(C(F)(F)F)cc4)ccc32)cc1 | inactive
57 | COC(=O)COc1ccc(-c2nnc(Nc3ccc(O)cc3)c3ccccc23)cc1 | inactive
58 | Cc1cccc(C(=O)Nc2c(C(=O)NCc3ccc(Cl)cc3)sc3nc(C)cc(C)c23)c1 | inactive
59 | Cc1noc(/C=C/N(C)C)c1S(=O)(=O)N1CCCC(C(=O)Nc2ccc(F)cc2F)C1 (centres undefined) | inactive
